An excerpt weighted towards active compounds, which were near 11% of everything screened.
NS1 inh: qHTS Assay for Inhibitors of Influenza NS1 Protein Function; Potency, µM (series often up to 46.1 µM), inactives show top-dose activity, positive = more growth; 270,000 compounds, 0.4% hits; AID 2326, 2010; calls by dose curve; also: actives are rising curves; nearly all actives have a fitted effect of over 50% in size
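In this qHTS, NS1 from influenza A is expressed in budding yeast, where it slows growth. Cells are switched from glucose to 2% galactose medium (pH 6.0, -URA), treated with compound, and growth recovery is read at OD600.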
Pf growth 48h: Primary qHTS for delayed death inhibitors of the malarial parasite plastid, 48 hour incubation | Potency, µM (series often up to 28.7 µM), for the others: at the highest dose activity change, negative = inhibition, hits mostly inhibitors | 310,000 compounds, 5.9% hits | P. falciparum luciferase growth in erythrocytes, 48 h; also: % is scaled to controls: 0 for no effect and ±100 for the full control effect
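Luciferase-expressing parasites in RBCs, 2% Hct / 0.1% parasitemia final; RPMI 1640 + 0.5% Albumax; 37 C, 5% CO2, one generation; luminescence read-out, lower signal = inhibition.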
VACV mCherry inh: qHTS for Stage-Specific Inhibitors of Vaccinia Orthopoxvirus: mCherry Reporter Primary qHTS | AID 720579, 2013 | 310,000 compounds, 0.63% hits | Potency, µM (doses to about 36.5 µM), without a hit: top-dose activity change, negative = inhibition, actives largely listed as inhibitors | Vaccinia virus mCherry reporter infection, fluorescence; calls by dose curve; tested in A549 cells; also: % is scaled to controls: 0 for no effect and ±100 for the full control effect; nearly all actives have a fitted effect of over 35% in size
HCV inhibitor: qHTS Assay for Inhibitors of Hepatitis C Virus (HCV). Potency, µM (series often up to 41.8 µM), for the others: at the top dose activity change, negative = inhibition, actives largely listed as inhibitors. AID 651820, 2012. 340,000 compounds, 3.4% hits. Huh7.5.1 HCVcc-Cre infection, luciferase reporter, 44 h; also: % is scaled to controls: 0 for no effect and ±100 for the full control effect
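Cells seeded at 1,000/well and cultured 4 h, then compounds added followed by HCVcc-Cre virus (~0.5 moi). After 44 h further culture, luciferase substrate was added, plates held 15 min at room temperature, and luminescence read for 15 sec.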
Pf growth 96h: Primary qHTS for delayed death inhibitors of the malarial parasite plastid, 96 hour incubation | P. falciparum luciferase reporter growth, 96 h | Potency, µM (titrated, usually from 28.7 µM), inactives show top-dose activity change, negative = inhibition, hits mostly inhibitors | 320,000 compounds, 6.9% hits | AID 504834, 2011; also: % is scaled to controls: 0 for no effect and ±100 for the full control effect
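Luminescence readout: decreased luciferase signal marks inhibited growth of reporter-expressing P. falciparum in infected red cells (2% hematocrit, 0.05% parasitemia final), exposed to compound two generations (96 h, 37 C, 5% CO2).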
VACV Venus inh: qHTS for Stage-Specific Inhibitors of Vaccinia Orthopoxvirus: Venus Reporter Primary qHTS. Vaccinia virus Venus reporter expression, fluorescence. Potency, µM (titrated, usually from 36.5 µM), for the others: at the top dose activity change, negative = inhibition, actives largely listed as inhibitors. 330,000 compounds, 0.46% hits; calls by dose curve; tested in A549 cells; also: % is scaled to controls: 0 for no effect and ±100 for the full control effect; nearly all actives have a fitted effect of over 30% in size
* = called active by the depositor; i = inactive; ? = inconclusive; . = not tested or not shown; [ ] = dose if it differs, or a comment. Unless noted, calls follow the shape of the dose curve; as a rule, active = well fitted inhibition curve with a large enough effect; inconclusive = small, poorly fitted or top-dose-only effect, or another doubt; inactive = no such curve, though single readings can be large or run the other way. Potency is read from the fitted curve at half-maximal effect.

SMILES | NS1 inh | Pf growth 48h | VACV mCherry inh | HCV inhibitor | Pf growth 96h | VACV Venus inh
COCCCn1c(-c2ccc(OC)cc2)nc2nc3ccccc3nc21 | -4% | 16% | . | 14% | . | .
C=CCN1C=C2C(=O)C(C)(OC(=O)CCC(=O)OC)C(=O)C=C2C=C1C1CC1 (stereo not drawn) | 3% | 7.4µM* | i | 0% | 2.6µM* | -2%
CN1CCSc2ccc(C(=O)NCc3ccccc3)cc21 | 4% | ? | -13% | -28% | -15% | -19%
Cc1onc(-c2ccc(Cl)cc2)c1-c1ccnc(SCC(=O)Nc2cc(Cl)cc(Cl)c2)n1 | 14% | ? | -6% | 16µM* | ? | -5%
Cc1ccc(N2C(=O)c3ccccc3C(C)(C)C2=O)cc1 | -42% | ? | i | 25% | -6% | -7%
O=C(COc1cccc(C(F)(F)F)c1)NCC(c1ccco1)N1CCCC1 (stereo not drawn) | . | . | . | -17% | . | .
COc1ccccc1N1CCN(C(=O)c2cc(S(=O)(=O)N3CCCCC3)ccc2C)CC1 | . | . | -21% | -13% | . | -7%
N#C/C(=C\c1cccnc1)C(=O)NC1CCCCC1 | -29% | 10µM* | -1% | 12% | ? | -5%
CN(C)c1ccc(C(C(=O)NCC2CCCO2)N(C(=O)c2snc(C(N)=O)c2N)c2ccccc2)cc1 (stereo not drawn) | -4% | 2.9µM* | -11% | -1% | 11% | 5%
COc1ccc(CNC(=O)c2c(Nc3ccccc3C)sc(C(=O)c3ccccc3)c2N)cc1 | . | . | ? | . | . | -30%
Cc1noc(C)c1NC(=O)Nc1ccc2c(c1)C(=O)N([C@H](C)CO)C[C@@H](C)[C@@H](CN(C)S(=O)(=O)c1cn(C)cn1)OCCCC[C@H](C)O2 | . | . | -23% | . | . | -4%
O=[N+]([O-])c1ccccc1S(=O)(=O)Nc1ncccn1 | 5% | 2% | . | 15% | 4% | .
CCC[C@@H](CN1CCC[C@H]1CN1C(N)=NC[C@H]1C(C)C)N1C[C@@H]([C@H](C)CC)N(CCCC2CCCC2)C1=N | . | . | i | -61% | . | -14%
CCC(=O)Nc1ccc(C(=O)N/N=C/c2ccc([N+](=O)[O-])cc2)cc1 | 3% | -5% | -16% | 4% | ? | -4%
COc1ccc(C(C)=O)cc1COC(=O)c1ccc(N)c([N+](=O)[O-])c1 | . | -14% | i | 11µM* | ? | -13%
O=C(N1CCOCC1)N1CCN(c2nc(-c3ccc(F)cc3)cs2)CC1 | 2% | -12% | . | -22% | 7.4µM* | .
COc1ccc(-c2nc3c(c4nnc(SC(C)C(=O)Nc5ccc(C)cc5)n24)COC(C)(C)C3)cc1 (stereo not drawn) | 5% | 7.4µM* | -14% | ? | 2.6µM* | -6%
Cc1nc(SCC(=O)NC(=O)NC(C)C)nc(C)c1C | 5% | 25% | -14% | 0% | 35% | -26%
CC1CCCCN1C(=O)CSc1nnc2c(n1)[nH]c1ccc(F)cc12 (stereo not drawn) | -4% | ? | -10% | 3% | -5% | -11%
COc1ccc([C@@H]2CC=C(C(=O)O)[C@H](c3ccccc3)N2S(=O)(=O)c2ccc(C)cc2)cc1OC | . | ? | i | 13% | ? | -10%
O=C(CCC(=O)Nc1ccc(F)cc1)N/N=C/c1cc([N+](=O)[O-])ccc1O | . | ? | i | -10% | -5% | -17%
COc1ccc(C(c2c(NC(C)=O)sc3c2CCCC3)N2CCN(CCO)CC2)cc1OC (stereo not drawn) | . | 4.7µM* | i | -2% | ? | -15%
Cc1cccc(C(=O)NCC(=O)N2CCN(S(=O)(=O)c3ccccc3)CC2)c1 | . | ? | -10% | ? | -3% | -8%
CC1(C)Cc2c(sc3c2c(=N)n(Cc2ccco2)c(=O)n3Cc2ccc(Cl)cc2)CO1 | -61% | 5.2µM* | . | ? | 10µM* | -20%
COc1ccc(-c2nnn(CC(=O)N(Cc3ccccc3Cl)C(C(=O)NCC3CCCO3)c3ccco3)n2)cc1 (stereo not drawn) | 14% | ? | . | -17% | ? | .
SMILES | NS1 inh | Pf growth 48h | VACV mCherry inh | HCV inhibitor | Pf growth 96h | VACV Venus inh
COc1ccc(NC(=O)C2CCCNC2=O)cc1 (stereo not drawn) | 0% | 24% | . | 16% | 6.6µM* | .
CCCn1c(NCc2cc(C)ccc2O)nc2ccccc21 | -42% | . | ? | ? | ? | -29%
Cc1c(C)c2c(OCC(=O)NCC(C)C)cc3c(c2oc1=O)CCC(C)(C)O3 | 2% | 8.3µM* | . | ? | ? | .
O=S(=O)(c1ccc(Cl)cc1)c1snnc1-c1ccccc1 | -134% | . | ? | 13µM* | ? | ?
Cn1c(=O)n(C)c2cc(NS(=O)(=O)c3ccc(Cl)cc3)c(NCc3ccccc3)cc21 | . | . | -19% | . | . | -2%
COc1ccccc1NC(=O)[C@@H]1CCCN1S(=O)(=O)c1ccc(Cl)cc1 | . | . | i | 8% | . | -5%
COc1ccccc1CNC(=O)CCC1N=C2c3ccccc3N=C(SCc3cccc(Cl)c3)N2C1=O (stereo not drawn) | . | . | 4µM* | . | . | ?
Cc1ccc(S(=O)(=O)Nc2ccc(Br)cc2/C=N/n2cnnc2)cc1 | -197% | 0% | 0% | -10% | 3.7µM* | -8%
O=C(c1cc(F)ccc1F)C1CCCN(C(=O)c2cccs2)C1 (stereo not drawn) | -6% | 9% | i | 6% | ? | -12%
COc1ccccc1NC(=O)CSc1nnc(Cc2cccs2)n1C | . | -17% | -14% | 2% | 49% | -9%
O=C(CNC(=O)c1ccco1)NCC(=O)OCc1ccc(F)cc1 | 3% | 5% | i | 8% | 3.3µM* | -4%
Cc1ccc(NC(=O)CSc2nc3ccc(NC(=O)CCc4ccccc4)cc3s2)c(C)c1 | . | . | -14% | . | . | -10%
O=C(NCc1ccccc1)c1ccc(Cl)c(S(=O)(=O)N2CCCC2)c1 | . | . | . | -25% | . | .
O=C1NC(=Nc2ccccc2)S/C1=C\c1cccn1-c1ccccc1 | 5% | . | . | 2.8µM* | ? | ?
COc1ccc(-c2csc(-c3ccc(O)cc3)n2)cc1 | -2% | 69% | 3.5µM* | ? | 3% | ?
O=C(c1ccccc1)N1CCN(c2ccc([N+](=O)[O-])c(NCc3cccnc3)c2)CC1 | -6% | 9.3µM* | -10% | ? | ? | -20%
COc1cc2cc(CN(CCN3CCCC3)C(=O)Nc3ccc(F)cc3)c(=O)[nH]c2cc1OC | 15% | 9.3µM* | -8% | -34% | -10% | -14%
CCOc1ccc(NC(=O)N2CCN(C(=O)c3ccco3)CC2)cc1 | -42% | ? | -5% | 4% | 24% | 2%
Cc1cc(NC(=O)CCN2C(=O)/C(=C\c3ccccc3Cl)SC2=S)no1 | . | 22% | i | -12% | 0.033µM* | -2%

Source: PubChem BioAssay
